Bioassay records: PubChem BioAssay, National Center for Advancing Translational Sciences (NCATS)
Only some compounds are listed: those with a hit (about 0.97% of all), similar ones and a draw of the others.
CCT chaperon mod: changes cytosolic chaperonin activity | purified chaperonin ATPase assay, HTRF ADP detection, 30 min | activity change, % (test concentration not listed), hits read low | actives 0.3% (n = 360,000); in the data active means activity change below about -30%
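ATPase activity: ADP formed was measured by HTRF Transcreener (665/615 nm ratio) after 30 min at 37 deg C with 10 uM ATP. Compounds screened at one 76 uM concentration against 40 or 20 nM TRiC in Tris pH 7.4/KCl/MgCl2/DTT buffer.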
Six1-Eya2 blk: inhibitors of human Six1/Eya2 interaction | actives 0.56% (n = 360,000) | AlphaScreen GST-Six1/His-Eya2 binding, biochemical; active compounds read low | Q15475+O00167 | AID 651725 | activity change, % (test concentration not listed)
Target sequence (O00167 whole entry, looked up): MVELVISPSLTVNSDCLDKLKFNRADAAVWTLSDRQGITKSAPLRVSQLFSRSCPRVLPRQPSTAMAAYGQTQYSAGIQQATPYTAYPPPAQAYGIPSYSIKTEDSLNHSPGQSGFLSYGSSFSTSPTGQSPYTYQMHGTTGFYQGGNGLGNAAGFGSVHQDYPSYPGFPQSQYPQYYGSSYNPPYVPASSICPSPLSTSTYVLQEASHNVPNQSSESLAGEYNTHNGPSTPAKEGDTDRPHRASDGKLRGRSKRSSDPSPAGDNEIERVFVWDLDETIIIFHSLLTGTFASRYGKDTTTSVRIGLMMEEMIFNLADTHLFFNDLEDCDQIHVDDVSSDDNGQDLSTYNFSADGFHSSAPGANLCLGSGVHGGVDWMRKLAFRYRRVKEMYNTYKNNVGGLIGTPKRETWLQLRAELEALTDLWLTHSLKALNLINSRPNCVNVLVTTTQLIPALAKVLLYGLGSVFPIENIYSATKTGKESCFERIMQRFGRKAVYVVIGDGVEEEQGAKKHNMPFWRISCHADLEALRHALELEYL
Target sequence (Q15475 whole entry, looked up): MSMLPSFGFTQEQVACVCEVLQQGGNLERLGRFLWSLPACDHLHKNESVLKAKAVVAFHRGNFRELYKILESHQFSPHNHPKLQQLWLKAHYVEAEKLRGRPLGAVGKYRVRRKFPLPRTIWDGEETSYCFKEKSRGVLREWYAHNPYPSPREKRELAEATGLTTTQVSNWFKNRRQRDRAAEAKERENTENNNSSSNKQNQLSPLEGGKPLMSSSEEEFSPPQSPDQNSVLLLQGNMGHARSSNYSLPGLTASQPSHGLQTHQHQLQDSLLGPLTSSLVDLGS
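Homogeneous AlphaScreen proximity assay pairing GST-Six1 with His-tagged Eya2 (added as 5X mix: 250 nM and 500 nM) in 50 mM Tris pH 8.0, 300 mM NaCl, 1 mM TCEP. Glutathione donor and nickel acceptor beads; 1 h, 37 °C, dark.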
PI4K2A block: PI4K2A (human) kinase inhibition | Q9BTU6 | purified PI4K2A, ADP-Glo luminescence, 1 h; active compounds read low | activity change, negative = inhibition, % at 76.9 µM | actives 0.13% (n = 420,000) | AID 1346378; in the data active means activity change below about -50%; inconclusive means mostly about -30% to -49%;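 further: -100% = wells without enzyme as full effect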
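In this quantitative HTS, ADP production by PI4K2A was quantified luminescently after 1 h at ambient temperature; 100 microM adenosine served as plate-quality control.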
Eya2 inh: Eya2 (human) phosphatase inhibition | O00167 | Potency, µM (top dose mostly 76.9 µM), for the others: at the highest dose activity, negative = inhibition, most hits filed as inhibitors | recombinant Eya2, OMFP fluorescence dephosphorylation (OMFP is methylfluorescein phosphate) | actives 0.006% (n = 330,000); active means well fitted inhibition curve with a large enough effect; inconclusive means small, poorly fitted or top-dose-only effect, or effect the other way; further: potency means the concentration at half of the fitted maximal effect
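Eya2 protein (added as 0.2 uM solution) was preincubated with compound for 10 min at ambient temperature in 50 mM HEPES pH 7.5, 50 mM NaCl, 5 uM MgCl2, 0.05% BSA, 1 mM DTT. OMFP (added at 50 uM) then reacted 10 min; fluorescence read at 485/525 nm.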
CtBP-E1A inh: CtBP/E1A binding inhibition. AlphaScreen GST-E1A/His-CtBP binding, 1536-well; active compounds read low. activity change, % (concentration not given with the values). actives 0.49% (n = 340,000). AID 651724
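GST-E1A and His-tagged CtBP (125 nM each as 5X stock) were preincubated with pin-transferred compound for 2 h at 37 °C in the dark, then glutathione donor and nickel acceptor beads were added for 1 h before AlphaScreen reading.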
Active calls of the source: *; ? = inconclusive; . = no result given. Unless noted, no stated cut-off is given here; in the data, active means activity change below about -65%; inconclusive means mostly about -30% to -63%; inactive means weaker than that. Unless noted, on the % scale 0 is the no-effect control and ±100 the full control effect.

SMILES	CCT chaperon mod	Six1-Eya2 blk	PI4K2A block	Eya2 inh	CtBP-E1A inh
CC1=CC(c2ccccc2)n2nc(N)nc2N1 (configuration not stated)	-87*	1	0	.	.
COc1ccc([N+](=O)[O-])cc1/C=N/NC(=O)CNC(=O)c1cccc(F)c1	-1	?	-1	3%	-70*
O=C(Cn1ncc2c3ccccc3n(Cc3ccccc3)c2c1=O)NCCN1CCOCC1	-34*	-3	1	7%	0
NC(=O)c1cc[n+](CC2=C(C(=O)[O-])N3C(=O)[C@@H](NC(=O)Cc4cccs4)[C@H]3SC2)cc1	.	.	0	.	.
CC(C)N(C(=O)N1CCC(c2nc(-c3ccncc3)no2)CC1)C(C)C	3	1	-72*	-14%	5
c1ccc(-c2cnnc(-c3ccccn3)n2)cc1	-1	-88*	-10	.	-76*
O=C(CCN1CCN(C(c2ccccc2)c2ccccc2)CC1)N/N=C/c1ccc(O)cc1O	-3	-11	-3	-1%	-73*
CCC(Cc1ccccc1)NC(=O)Cn1cccc1C(=O)c1ccccc1 (configuration not stated)	-42*	-11	-6	-7%	.
O=c1cc(-c2ccccc2)[nH]n1-c1nc2ccccc2[nH]1	-1	-81*	-24	20%	-77*
CC(=O)Nc1cccc(NC(=O)c2cccc(Cl)c2)c1	2	-7	-3	.	2
Cc1ccc(NC(=O)N2CCCC(C(=O)O)C2)cc1 (configuration not stated)	-43*	1	3	-7%	10
COc1cc(OC)c(OC)cc1/C=N/NC(=O)c1ccc(=O)n(C)c1	-1	-3	2	3%	-1
Cc1cccn2c(=O)c3cc(C(=O)NCCc4ccc(S(N)(=O)=O)cc4)n(C)c3nc12	.	.	-7	.	.
CCOC(=O)c1ccccc1NC(=O)c1cncc(Br)c1	-37*	1	0	4%	10
CCCCCOc1ccc(C2SC(=O)NC2=O)cc1OCC (configuration not stated)	.	.	-1	.	.
O=C(NCCc1ccccc1)c1cc(-c2cccc(Cl)c2)on1	.	.	1	.	.
COC(=O)/C=C1/N/C(=N\c2nc(C)cc(C)n2)N(c2ccccc2)C1=O	1	1	-2	4%	3
Cc1nc2ccccn2c1-c1csc(Nc2ccc(C(=O)O)cc2)n1	-1	-17	-5	-8%	-30
COc1cccc(/C=N/Nc2ncnc3c2ncn3Cc2ccccc2)c1O	-3	-78*	-3	4%	-87*
COc1ccc(CNC(=O)CC2C[C@H](C(=O)N(C(C)C)C(C)C)[C@@]3(C)c4[nH]c5ccccc5c4CCN3C2=O)cc1OC (some centres not stated)	-47*	0	-3	-27%	-3
Cc1cc(C(=O)COC(=O)/C=C/c2cccc(Br)c2)c(C)n1C	2	?	-3	-9%	-66*
CCOC(=O)CNC(=O)C1CCCN(c2ncccn2)C1 (configuration not stated)	-1	-83*	-10	-32%	?
CN(C)c1ccc(N=Nc2ccccc2C(=O)OCC(=O)N2CCCCCC2)cc1	0	-74*	-4	-7%	-66*
CCC1(CC)NC(=O)N(CC(=O)Nc2ccc(C)cc2C)C1=O	-2	3	-3	-9%	16
O=c1nc(N/N=C/c2ccccn2)cn[nH]1	2	-91*	-14	11%	-91*
SMILES	CCT chaperon mod	Six1-Eya2 blk	PI4K2A block	Eya2 inh	CtBP-E1A inh
O=C(COC(=O)c1ccc(S(=O)(=O)NCc2ccco2)cc1)Nc1ccc(Cl)cn1	-2	-5	-52*	6%	6
Cc1ccc(/C=N/N2CCN(C3c4ccccc4-c4ccccc43)CC2)s1	-56*	4	2	2%	4
CCCCOC(=O)CCN1C(=O)/C(=C/c2ccccc2)SC1=S	.	.	-1	.	.
Cc1ccc(-c2nc3c4ccccc4[nH]c(=O)n3n2)cc1	.	.	-1	.	.
CCN(CC)c1ccc(N=Cc2ccccc2[N+](=O)[O-])cc1	1	-80*	-12	13%	16
COc1ccc(C(=O)Oc2c(CN3CCOCC3)cc(Cl)c3cccnc23)cc1OC	-2	-11	0	.	-1
Cn1c2ccccc2c2n[nH]c(=S)nc21	-1	-83*	-3	-5%	-79*
COC(=O)N/N=C/c1ccc(OC(=O)/C=C/c2ccco2)cc1	0	?	-5	18%	-71*
Nc1nc2c(ncn2-c2ccccc2)c(=O)[nH]1	1	?	-7	.	-73*
Cc1ccc(C(=O)N/N=C/c2c(O)ccc3ccccc23)cn1	-2	-74*	-5	12%	.
Cc1ccccc1OCC(=O)N/N=C/c1cccc2cccnc12	-27	-76*	0	-7%	-13
Cc1ccc(CN2COc3ccc4c(-c5ccccc5)cc(=O)oc4c3C2)cc1	.	.	-2	.	.
O=C(CCCCCCCCC#CI)Oc1ccccc1	.	.	-2	.	.
Cc1ccc(/C=N/Nc2ccc3ccccc3n2)o1	-1	-12	-8	11%	-2
Cc1ccc(S(=O)(=O)n2c(C)nc3ccccc32)cc1	-2	1	-3	-5%	-3
Cc1nc(-[n+]2nc(-c3ccncc3)nn2-c2ccccc2)sc1C	2	-91*	-73*	.	-88*
COc1cc([N+](=O)[O-])cc(/C=N/NC(=O)c2cc(-c3ccccc3)nc3ccccc23)c1O	0	?	-3	-9%	-88*
O=C(Nc1ccc(Cl)cc1)Nc1ccc(Cl)c(C(F)(F)F)c1	.	.	2	.	.
O=C(Nc1ccccc1NC(=O)NC1CCCCC1)NC1CCCCC1	-2	1	1	4%	3
COc1ccc(NC(=O)COc2cccc3c2CCN(Cc2cccnc2)C3=O)c(OC)c1	0	-75*	-12	-3%	-82*
Nc1ccc2nc(-c3ccccc3)[nH]c2c1	-1	-2	-7	?	-15
Cn1cccc1/C=C1\Cc2ccccc2C1=O	-2	-7	-19	-10%	0
CN1CCN(c2ccc(NC(=O)c3cccc(S(=O)(=O)N4CCCC4)c3)cc2)CC1	-2	-4	-2	1%	-8
O=c1[nH]c(=O)c2nnc(N/N=C\c3ccc(O)cc3)nc2[nH]1	-2	-75*	-7	6%	-65*
